# “And” between values parts separate entries of the source, which are not always exact repeats. Equal values may be shown once. Inconclusive results are not listed. A call without a number means that no potency is given here. Some structures have more than one record in an assay (separate samples or runs), and their calls can disagree. The source made the active and inactive calls. Unless noted, calls come from the whole dose curve.
# How the values were obtained:
# [1] = Nuclear factor erythroid 2-related factor 2/antioxidant responsive element (Nrf2/ARE) small molecule agonists: qHTS cell viability counter screen in human keratinocytes (AID 1919968; active = well fitted curve in the direction sought with a large enough effect in the repeat runs; an effect the other way counts as inactive or inconclusive; note: nearly all actives have a fitted effect of over 55% in size)
# Summary of the method: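 Viability counter-screen: KeratinoSens reporter cells, DMSO-delivered compounds, 23 h at 37 C, CellTiter-Fluor fluorescence.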
# [2] = Nuclear factor erythroid 2-related factor 2/antioxidant responsive element (Nrf2/ARE) small molecule agonists: luciferase reporter gene qHTS assay in human keratinocytes (AID 1919969); note: nearly all actives have a fitted effect of over 35% in size; note: potency is the fitted concentration of half-maximal effect
# [3] = biological target: Gonadotropin-releasing hormone receptor (Homo sapiens) (UniProt P30968); assay: Human gonadotropin-releasing hormone receptor (GnRHR) small molecule agonists, calcium flux assay in GnRHR-HEK293 cells (AID 1920063); note: nearly all actives have a fitted effect of over 35% in size
# Summary of the method: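 Tox21-format agonist screen using human GnRHR-expressing HEK293 cells and a fluorescent calcium dye; kinetic 3-min fluorescence reading after compound addition, 15-point concentration series run in triplicate.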
# [4] = biological target: KiSS-1 receptor (Homo sapiens) (UniProt Q969F8); assay: Human kisspeptin (KISS1R) small molecule agonists, calcium flux assay in KISS1R-HEK293 cells (AID 1920064; active = well fitted curve in the direction sought with a large enough effect in the repeat runs; an effect the other way counts as inactive or inconclusive)
# Summary of the method: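 Intracellular calcium mobilization in KISS1R-HEK293 cells was recorded by fluorescence (Ex/Em 480/540) for 3 min following compound addition to cells pre-loaded 1 h with calcium dye.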
# [5] = G protein-coupled receptor (GPCR) small molecule agonists, calcium flux assay: HEK293 wild type cell line counter screen (AID 1920065)
# Summary of the method: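 In this agonist-mode screen, ATP is the positive control and DMSO the vehicle. Cells grow 18 h before a 1 h dye incubation at 37 C; signal is taken at Ex/Em 480/540 over 3 min.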
# [6] = p53 small molecule agonists, cell-based qHTS assay with human liver microsomes: qHTS cell viability counter screen (AID 1963579); note: nearly all actives have a fitted effect of over 45% in size
# Summary of the method: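 Viability of p53RE-bla cells is measured as CellTiter-Glo luminescence following a 16 h, 37 C incubation with compound, liver microsomes from human donors and NADPH.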
# [7] = p53 small molecule agonists, cell-based qHTS assay: qHTS cell viability counter screen (AID 1963581); note: nearly all actives have a fitted effect of over 45% in size
# Summary of the method: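 Compounds are pinned onto HCT-116 p53RE-bla cells and left 16 h at 37 C. Following the reporter FRET read, ATP is quantified by CellTiter-Glo luminescence after 30 min at room temperature.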
# [8] = biological target: 5-hydroxytryptamine receptor 2A (Homo sapiens) (UniProt P28223); assay: 5-hydroxytryptamine receptor 2A (HTR2A) small molecule antagonists, cell-based qHTS assay (AID 1963586); note: nearly all actives have a fitted effect of over 45% in size
# Summary of the method: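 Antagonist-mode intracellular calcium assay: DOI (4 nM) added after 5 min compound pre-incubation at room temperature to dye-loaded HTR2A-CHO cells. Fluorescence followed for 3 min, sampled every second.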
# [9] = biological target: 5-hydroxytryptamine receptor 2A (Homo sapiens) (UniProt P28223); assay: 5-hydroxytryptamine receptor 2A (HTR2A) small molecule agonists, cell-based qHTS assay (AID 1963587); note: nearly all actives have a fitted effect of over 30% in size; note: potency is the fitted concentration of half-maximal effect
# Summary of the method: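 Kinetic calcium-flux fluorescence (2 min, 1 sec intervals) after compound addition in agonist mode. HTR2A-CHO cells were cultured 18 h, then dye-loaded 1 h at 37 C.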
# [10] = biological target: Muscarinic acetylcholine receptor M1 (Homo sapiens) (UniProt P11229); assay: Cholinergic receptor muscarinic 1 (CHRM1) small molecule agonists, cell-based qHTS assay (AID 1963589); note: nearly all actives have a fitted effect of over 35% in size
# Summary of the method: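 Stable CHRM1-CHO cells (human receptor) were incubated 18 h, dye-loaded for 1 h at 37 C and exposed to test compounds for agonist activity, with calcium-dependent fluorescence followed kinetically.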
# [11] = cAMP Responsive Elements (CRE) small molecule agonists, cell-based qHTS assay (AID 1963590)
# Summary of the method: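 FRET-based beta-lactamase readout (LiveBLAzer B/G, 2 h RT) quantified CRE activation in HEK 293T CRE-bla cells after 3 h treatment with DMSO-dissolved compounds.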
# [12] = biological target: Beta-2 adrenergic receptor (Homo sapiens) (UniProt P07550); assay: Adrenergic beta2 receptor (ADRB2) small molecule antagonists, cell-based qHTS assay (AID 1963592); note: series mostly up to about 92 µM; nearly all actives have a fitted effect of over 50% in size
# Summary of the method: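 Cells (CHO, stable ADRB2 overexpression) incubated 18-20hr at 37C; compounds added from DMSO; agonist mix (1nM isoproterenol, 100uM IBMX, 25uM Ro-20-1724) added; 0.5hr RT; d2-cAMP and anti-cAMP-cryptate added; 1hr RT; 665/615 nm read.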
# [13] = biological target: D(2) dopamine receptor (Homo sapiens) (UniProt P14416); assay: Dopamine D2 receptor (DRD2) small molecule agonists, cell-based qHTS assay (AID 1963594); note: nearly all actives have a fitted effect of over 35% in size
# Summary of the method: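 cAMP accumulation in DRD2-HEK293 cells measured by HTRF after 1 h detection; compounds added 10 min before NKH477 (200nM […]) forskolin-analogue stimulation, 30 min at room temperature, with Ro20-1724 present at 0.1 mM final.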
# [14] = biological target: D(2) dopamine receptor (Homo sapiens) (UniProt P14416); assay: Dopamine D2 receptor (DRD2) small molecule antagonists, cell-based qHTS assay (AID 1963595; active = well fitted inhibition curve with a large enough effect in the signal ratio in the repeat runs, with a control signal flat; the % refers to the signal ratio)
# Summary of the method: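 HEK293 cells stably expressing DRD2, preincubated with 0.1 mM Ro20-1724 and compounds 10 min, were stimulated with 200 nM NKH477 plus 12 nM quinpirole for 30 min at room temperature; cAMP measured by HTRF (665/620 nm).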
# [15] = p53 small molecule agonists, cell-based qHTS assay with rat liver microsomes (AID 1963578)
# Summary of the method: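 Quantitative HTS of the Tox21 10K library: p53RE-bla cells, rat liver microsomes plus NADPH at 0.5 mg/mL final each, 16 h at 37 C, beta-lactamase fluorescence detection.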
# [16] = p53 small molecule agonists, cell-based qHTS assay with rat liver microsomes: qHTS cell viability counter screen (AID 1963580); note: nearly all actives have a fitted effect of over 45% in size; note: potency is the fitted concentration of half-maximal effect
# Summary of the method: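 HCT-116 p53RE-bla, 4,000 cells/well, 5 h pre-incubation; cpd + rat liver microsomes 0.5 mg/mL + NADPH 0.5 mg/mL (final); 16 h, 37 C; CellTiter-Glo, 30 min RT; luminescence.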
# [17] = p53 small molecule agonists, cell-based qHTS assay (AID 1963582; active = well fitted activation curve with a large enough effect in the signal ratio in the repeat runs, not every such curve was filed as active; the % refers to the signal ratio)
# Summary of the method: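 Agonist activity was scored from beta-lactamase FRET fluorescence in p53RE-bla cells treated 16 h at 37 C with compounds in DMSO, substrate incubation being 2 h at room temperature.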
# [18] = biological target: Muscarinic acetylcholine receptor M1 (Homo sapiens) (UniProt P11229); assay: Cholinergic receptor muscarinic 1 (CHRM1) small molecule antagonists, cell-based qHTS assay (AID 1963588); note: nearly all actives have a fitted effect of over 40% in size; note: potency is the fitted concentration of half-maximal effect
# Summary of the method: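 CHRM1-CHO calcium-flux assay, antagonist mode. Cells were seeded 18 h, dye-loaded 1 h at 37 C and given compound for 5 min at RT, then acetylcholine was added at 50nM. FDSS fluorescence was read 3 min; 15 concentrations, three runs.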
# [19] = cAMP Responsive Elements (CRE) small molecule antagonists, cell-based qHTS assay (AID 1963591; active = well fitted inhibition curve with a large enough effect in the signal ratio in the repeat runs, not every such curve was filed as active; the % refers to the signal ratio)
# Summary of the method: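 qHTS in CRE-bla HEK 293T cells: compound in DMSO, then 0.25 uM NKH477 (final), 3 h at 37 °C/5% CO2; beta-lactamase FRET read-out after 2 h substrate incubation.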
# [20] = biological target: Beta-2 adrenergic receptor (Homo sapiens) (UniProt P07550); assay: Adrenergic beta2 receptor (ADRB2) small molecule agonists, cell-based qHTS assay (AID 1963593);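 note: CHO cells stably overexpressing human ADRB2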
# Summary of the method: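 CHO cells stably over-expressing ADRB2 were plated overnight at 37C, then dosed with compounds plus a stimulation mix containing 100uM IBMX and 25uM Ro-20-1724 for 0.5hr at room temperature. cAMP was measured by HTRF competition, 1hr.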
# Chain of 5-hydroxytryptamine receptor 2A (Homo sapiens) (P28223 whole entry, looked up): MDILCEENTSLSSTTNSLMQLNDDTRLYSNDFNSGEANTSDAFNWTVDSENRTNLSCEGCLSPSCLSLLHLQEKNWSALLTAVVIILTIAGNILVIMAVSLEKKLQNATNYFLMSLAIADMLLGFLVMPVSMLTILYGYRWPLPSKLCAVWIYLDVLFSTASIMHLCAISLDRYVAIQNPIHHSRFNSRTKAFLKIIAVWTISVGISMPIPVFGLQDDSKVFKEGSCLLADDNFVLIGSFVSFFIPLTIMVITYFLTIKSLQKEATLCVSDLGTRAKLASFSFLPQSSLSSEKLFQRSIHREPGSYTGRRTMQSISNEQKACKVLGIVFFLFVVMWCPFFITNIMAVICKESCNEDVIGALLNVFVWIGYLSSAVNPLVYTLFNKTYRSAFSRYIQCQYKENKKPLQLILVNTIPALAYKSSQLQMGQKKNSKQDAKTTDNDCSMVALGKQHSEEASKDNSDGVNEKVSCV
# Chain of D(2) dopamine receptor (Homo sapiens) (P14416 whole entry, looked up): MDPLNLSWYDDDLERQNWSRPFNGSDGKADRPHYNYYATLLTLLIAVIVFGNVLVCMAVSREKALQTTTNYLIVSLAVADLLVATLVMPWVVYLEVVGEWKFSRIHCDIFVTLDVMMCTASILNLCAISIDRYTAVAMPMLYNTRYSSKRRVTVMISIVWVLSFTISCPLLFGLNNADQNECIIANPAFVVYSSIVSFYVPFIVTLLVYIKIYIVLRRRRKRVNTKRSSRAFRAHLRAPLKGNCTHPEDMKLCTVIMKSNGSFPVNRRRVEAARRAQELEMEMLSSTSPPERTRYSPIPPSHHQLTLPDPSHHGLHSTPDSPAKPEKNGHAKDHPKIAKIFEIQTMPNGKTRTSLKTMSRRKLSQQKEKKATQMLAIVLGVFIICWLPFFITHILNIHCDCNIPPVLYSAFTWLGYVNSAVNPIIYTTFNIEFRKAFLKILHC
# Chain of Gonadotropin-releasing hormone receptor (Homo sapiens) (P30968 whole entry, looked up): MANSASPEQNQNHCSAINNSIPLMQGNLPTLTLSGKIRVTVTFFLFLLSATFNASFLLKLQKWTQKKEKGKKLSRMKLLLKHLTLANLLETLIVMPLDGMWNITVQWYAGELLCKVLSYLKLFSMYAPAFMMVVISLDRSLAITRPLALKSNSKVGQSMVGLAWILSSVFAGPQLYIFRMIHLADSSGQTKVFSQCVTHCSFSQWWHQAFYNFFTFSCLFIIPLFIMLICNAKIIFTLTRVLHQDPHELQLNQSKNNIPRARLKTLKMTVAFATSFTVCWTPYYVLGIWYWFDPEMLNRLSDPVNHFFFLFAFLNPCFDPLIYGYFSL
# Chain of KiSS-1 receptor (Homo sapiens) (Q969F8 whole entry, looked up): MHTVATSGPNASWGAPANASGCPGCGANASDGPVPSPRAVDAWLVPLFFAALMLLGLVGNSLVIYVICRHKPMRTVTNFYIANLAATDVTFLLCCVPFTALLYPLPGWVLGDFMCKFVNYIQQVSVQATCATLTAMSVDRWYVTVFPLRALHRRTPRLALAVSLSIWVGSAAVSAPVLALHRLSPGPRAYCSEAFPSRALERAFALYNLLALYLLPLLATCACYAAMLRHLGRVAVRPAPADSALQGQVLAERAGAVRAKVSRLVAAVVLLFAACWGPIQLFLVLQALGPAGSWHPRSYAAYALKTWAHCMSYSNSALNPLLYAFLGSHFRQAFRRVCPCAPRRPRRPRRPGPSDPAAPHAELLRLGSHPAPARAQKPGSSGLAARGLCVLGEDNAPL
# Chain of Muscarinic acetylcholine receptor M1 (Homo sapiens) (P11229 whole entry, looked up): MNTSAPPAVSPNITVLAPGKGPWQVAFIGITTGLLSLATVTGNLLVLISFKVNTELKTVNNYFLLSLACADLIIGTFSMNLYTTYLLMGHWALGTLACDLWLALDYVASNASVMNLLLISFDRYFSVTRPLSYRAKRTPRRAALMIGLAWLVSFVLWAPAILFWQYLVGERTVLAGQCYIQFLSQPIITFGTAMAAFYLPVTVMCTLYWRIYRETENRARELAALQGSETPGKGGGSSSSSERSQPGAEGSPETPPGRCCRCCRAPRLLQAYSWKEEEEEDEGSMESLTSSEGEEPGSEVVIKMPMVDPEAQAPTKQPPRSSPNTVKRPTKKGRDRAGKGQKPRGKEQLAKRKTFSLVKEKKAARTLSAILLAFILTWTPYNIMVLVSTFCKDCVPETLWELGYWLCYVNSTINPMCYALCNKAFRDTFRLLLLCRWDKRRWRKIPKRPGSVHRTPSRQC
# Chain of Beta-2 adrenergic receptor (Homo sapiens) (P07550 whole entry, looked up): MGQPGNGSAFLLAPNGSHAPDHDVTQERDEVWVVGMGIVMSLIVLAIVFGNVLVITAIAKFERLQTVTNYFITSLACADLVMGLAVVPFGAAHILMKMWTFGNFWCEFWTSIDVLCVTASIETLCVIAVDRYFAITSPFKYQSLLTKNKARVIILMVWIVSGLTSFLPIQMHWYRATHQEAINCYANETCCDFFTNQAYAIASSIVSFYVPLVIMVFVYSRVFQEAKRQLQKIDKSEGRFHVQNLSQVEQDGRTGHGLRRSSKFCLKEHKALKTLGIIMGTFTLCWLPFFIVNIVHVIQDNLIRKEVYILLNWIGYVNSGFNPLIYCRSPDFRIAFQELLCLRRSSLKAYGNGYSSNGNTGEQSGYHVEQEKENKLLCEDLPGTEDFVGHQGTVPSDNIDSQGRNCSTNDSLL
Structure (SMILES),Potency [1],Potency [2],Potency [3],Potency [4],Potency [5],Potency [6],Potency [7],Potency [8],Potency [9],Potency [10],Potency [11],Potency [12],Potency [13],Potency [14],Potency [15],Potency [16],Potency [17],Potency [18],Potency [19],Potency [20]
OC[C@@H](O)[C@H]1O[C@@H]2O[C@H](C(Cl)(Cl)Cl)O[C@@H]2[C@H]1O,inactive,inactive,inactive,inactive,inactive,inactive,inactive,inactive,inactive,inactive,inactive,inactive,inactive,inactive,–,–,–,–,–,–
COC(=O)Cc1ccccc1,inactive,inactive,inactive,inactive,–,inactive,inactive,inactive,inactive,inactive,inactive,inactive,inactive,inactive,inactive,inactive,inactive,inactive,inactive,inactive
CN(N=O)c1ccccc1,inactive,inactive,inactive,inactive,inactive,inactive,–,inactive,inactive,inactive,inactive,–,inactive,inactive,–,inactive,–,inactive,inactive,–
Cc1ccc([N+](=O)[O-])cc1C,inactive,inactive,inactive,inactive,inactive,inactive,–,inactive,inactive,inactive,inactive,inactive,inactive,inactive,–,inactive,–,–,inactive,inactive
CC(C)CCCCCOC(=O)c1ccccc1C(=O)OCCCCCC(C)C,inactive,inactive,inactive,inactive,–,inactive,inactive,inactive,inactive,inactive,inactive,inactive,inactive,inactive,inactive,inactive,inactive,2620 nM (active),inactive,inactive
COc1ccc(N)cc1N,inactive,25.1 µM (active) and 33 µM (active),inactive,inactive,inactive,–,inactive,inactive,22.6 µM (active) and inactive,inactive,–,–,inactive,inactive,–,–,–,inactive,inactive,inactive
COP(=S)(OC)SCN1C(=O)c2ccccc2C1=O,inactive,61.6 µM (active) and 68.6 µM (active) and inactive,inactive,inactive,inactive,inactive,inactive,inactive,inactive,inactive,inactive,inactive,inactive,inactive,–,–,inactive,inactive,inactive,inactive
NC(=S)Nc1ccccc1,inactive,55.4 µM (active) and inactive,inactive,inactive,inactive,inactive,–,inactive,inactive,inactive,inactive,inactive,inactive,inactive,–,29.4 µM (active) and inactive,–,inactive,inactive,–
CN(C)c1nc(=O)n(C2CCCCC2)c(=O)n1C,inactive,inactive,inactive,inactive,inactive,inactive,inactive,inactive,inactive,inactive,inactive,inactive,inactive,inactive,–,–,–,inactive,inactive,inactive
CNC(=O)CSP(=S)(OC)OC,inactive,inactive,inactive,inactive,inactive,–,inactive,inactive,–,inactive,inactive,inactive,inactive,inactive,–,inactive,–,inactive,inactive,inactive
CC1CC(=O)O1 (configuration not stated),inactive,inactive,inactive,inactive,inactive,inactive,inactive,inactive,inactive,inactive,inactive,inactive,inactive,–,–,–,–,inactive,inactive,inactive
NNc1ccccc1,inactive,inactive,inactive,inactive,inactive,inactive,–,–,–,–,inactive,inactive,inactive,inactive,–,inactive,–,–,inactive,inactive
O=NN1CCCCCC1,inactive,inactive,inactive,inactive,–,inactive,inactive,inactive,inactive,inactive,inactive,inactive,inactive,inactive,inactive,inactive,inactive,inactive,inactive,–
c1ccc2c(c1)oc1ccccc12,inactive,inactive,inactive,inactive,inactive,inactive,–,inactive,inactive,inactive,inactive,inactive,inactive,inactive,–,inactive,inactive,–,inactive,inactive
CC1C=[C-]C=C1.[C-]#[O+].[C-]#[O+].[C-]#[O+].[Mn],inactive,inactive,inactive,inactive,inactive,inactive,inactive,inactive,inactive,–,inactive,inactive,inactive,inactive,–,–,–,inactive,–,inactive
Nc1ccc(Cl)c(Cl)c1,inactive,inactive,inactive,inactive,–,inactive,inactive,inactive,inactive,inactive,inactive,inactive,inactive,inactive,inactive,inactive,inactive,inactive,inactive,inactive
OCCOCCO,inactive,inactive,inactive,inactive,inactive,inactive,–,inactive,inactive,inactive,inactive,–,–,inactive,–,inactive,–,inactive,inactive,inactive

# Reference: PubChem BioAssay (Tox21)
